Where two headings read alike, the source gives them in different places.

These results are taken from article PMC5540273 (PLoS ONE, 2017).

Assay [1] concerns T1, GRK2.
T1 construct: gene ADRBK1
The following applies: concentration: 1 μM, replicates: in singlicate; n = 1.

For assay [2], the system named is T2, GRK3.
T2 construct: gene ADRBK2
The following applies: concentration: 1 μM, replicates: in singlicate; n = 1.

The subject of assay [3] is GRK4. The following applies: concentration: 1 μM, replicates: in singlicate; n = 1.
The test system of assay [4] is GRK7. The following applies: concentration: 1 μM, replicates: in singlicate; n = 1.
The subject of assay [5] is GSK3A. Conditions: concentration: 1 μM, replicates: in singlicate; n = 1.
Assay [6] concerns GSK3B. The following applies: n = 1.
Assay [7] deals with T3, HASPIN.
T3 construct: gene GSG2
Conditions: concentration: 1 μM, replicates: in singlicate; n = 1.

Assay [8] relates to HCK. The following applies: concentration: 1 μM, replicates: in singlicate; n = 1.
The test system of assay [9] is HIPK1. The following applies: concentration: 1 μM, replicates: in singlicate; n = 1.
The subject of assay [10] is HIPK2. Conditions: concentration: 1 μM, replicates: in singlicate; n = 1.
The mark [11] stands for this setting: concentration: 1 μM, replicates: in singlicate.
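Note: KINOMEscan kinase panel screen.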

On to `COc1cc(OC)cc(-c2cc3cnc(N)nc3nc2NC(=O)NC(C)(C)C)c1`, for which the “%Inh” value turned out to be 0% in assay [1]; 0% in assay [2]; 13% in assay [3]; 9% in assay [4]; 0% in assay [5]; 0% in assay [6] (setting [11]). Moreover, the “%Inh” value in [7] is recorded as 0%; in assay [8], 0%; in assay [9], 15%; in assay [10], 0%.

For `Nc1nc(-c2ccccc2F)c(-c2ccnc3ccccc23)s1` [GW560459], the “%Inh” value in assay [1] was found to be 0%; in assay [2] it was 50%; in assay [3], 0%; in assay [4], 0%; in assay [5], 3%; in [6] (setting [11]), 0%. The “%Inh” value was 25% in [7], 0% in assay [8], 0% in assay [9] and 0% in assay [10].

For the compound `Cn1c(=O)c(F)c(Nc2ccc(I)cc2F)c2c(=O)n(OC[C@H](O)CO)cnc21`, the “%Inh” value in [1] was 0%; in assay [2] it was 0%; in assay [3], 0%; in assay [4] it was 0%; in [5], 0%; in assay [6] (setting [11]) it was 3%. Moreover, the “%Inh” value in assay [7] was 4%; in assay [8], 10%; in assay [9], 52%; in [10] it was 0%.

As for `COc1ccc(CNC(=O)NC2CCN(c3ccnc(Nc4ccc(F)cc4)n3)C2)cc1` (stereo not drawn) [GSK1379706], the “%Inh” value in assay [1] amounted to 0%; in assay [2] it was 51%; in [3], 19%; in assay [4], 0%; in assay [5] it was 23%; in assay [6] (setting [11]) it was 1%. In addition, the “%Inh” value came out at 32% in assay [7], 0% in [8], 19% in assay [9] and 13% in assay [10].

In the case of `Cc1ccc(-c2ccc3c(ccc4sc5c(c43)NC[C@@H](C)N=C5N(C)C)n2)cn1`, the “%Inh” value was found to be 0% in assay [1]; 1% in assay [2]; 0% in [3]; 0% in assay [4]; 0% in assay [5]; 0% in assay [6] (setting [11]). Also, the “%Inh” value in assay [7] was determined as 23%; in [8] it was 14%; in assay [9], 0%; in assay [10], 0%.

Consider `COc1cc(Nc2ccnc3ccc(C(F)(F)F)cc23)cc(OC)c1OC` [GW577382], for which the “%Inh” value in assay [1] turned out to be 0%; in assay [2], 25%; in assay [3], 0%; in [4], 0%; in [5] it was 0%; in assay [6] (setting [11]) it was 3%. Moreover, the “%Inh” value in assay [7] is 29%; in assay [8] it was 38%; in assay [9] it was 5%; in assay [10], 0%.

Consider `CN1C(=O)C(Nc2ccccc2)=C(c2ccccc2)C1=O` [SB-300079], for which the “%Inh” value in assay [1] amounted to 0%; in assay [2], 0%; in assay [3] it was 0%; in assay [4], 0%; in [5], 9%; in [6] (setting [11]) it was 3%. The “%Inh” value in [7] is given as 15%; in [8] it was 13%; in assay [9], 28%; in [10] it was 9%.

Consider `O=C(Nc1n[nH]c2nc(-c3ccccc3)c(Cl)cc12)C1CC1` [SB-734909], for which the “%Inh” value in assay [1] is 0%; in [2] it was 83%; in assay [3], 17%; in [4], 0%; in assay [5], 90.6%; in assay [6] (1 µM) it was 56%. Further, the “%Inh” value was 0% in assay [7], 0% in assay [8], 20% in [9] and 0% in [10].

As to `COc1cc(Nc2nccc(N3CCC(NC(=O)C(C)c4ccc(Cl)cc4)C3)n2)cc(OC)c1OC` (stereo not drawn) [GSK1379757], the “%Inh” value in assay [1] amounted to 0%; in assay [2], 17%; in assay [3] it was 37%; in assay [4], 0%; in assay [5], 0%; in assay [6] (setting [11]), 0%. Also, the “%Inh” value is listed as 21% in assay [7], 11% in assay [8], 0% in assay [9] and 0% in assay [10].

As for `O=C(NCCNc1ccnc(Nc2ccc(F)cc2)n1)Nc1ccc2c(c1)OCO2` [GSK1379882], the “%Inh” value in assay [1] is listed as 0%; in [2] it was 0%; in assay [3], 0%; in [4], 0%; in assay [5], 34%; in [6] (setting [11]), 6%. The “%Inh” value in [7], in assay [8], in assay [9] and in assay [10] was 0% throughout.

For the compound `C[C@@H]1CC[C@H](C(=O)NC2CCCCC2)CN1c1cc(-c2ccc3c(N)n[nH]c3c2)nc(N)n1` [GSK2291363], the “%Inh” value in assay [1] is 0%; in assay [2], 32%; in [3], 45%; in assay [4], 0%; in assay [5] it was 5%; in assay [6] (setting [11]), 17%. Also, the “%Inh” value was 2% in assay [7], 0% in assay [8], 9% in [9] and 0% in [10].

Regarding `CN(C)c1cc(-c2ccc3c(N)n[nH]c3c2)nc(N)n1` [GSK2219329], the “%Inh” value is 0% in assay [1]; 0% in assay [2]; 0% in [3]; 0% in assay [4]; 0% in [5]; 5% in [6] (setting [11]). Further, the “%Inh” value in [7], in [8], in [9] and in [10] was 0% in each case.

As to `O=C1NC(=O)C(c2ccccc2)=C1Nc1cccc(O)c1` [SB-390534], the “%Inh” value is given as 0% in assay [1]; 0% in assay [2]; 3% in [3]; 0% in assay [4]; 30% in assay [5]; 20% in [6] (1 µM). Further, the “%Inh” value in [7] is 6%; in assay [8], 6%; in assay [9] it was 8%; in assay [10] it was 18%.

As to `Nc1nc(N)c2nc(-c3ccccc3)[nH]c2n1` [SKF-12778], the “%Inh” value was 13% in [1]; 9% in assay [2]; 18% in assay [3]; 4% in [4]; 0% in [5]; 0% in [6] (setting [11]). In addition, the “%Inh” value is listed as 0% in assay [7], 3% in assay [8], 5% in assay [9] and 11% in assay [10].

As to `CCn1c(-c2ccoc2)nc2cnccc21` [SB-733887], the “%Inh” value in assay [1] turned out to be 0%; in assay [2] it was 0%; in [3], 0%; in assay [4] it was 93.9%; in assay [5], 35%; in assay [6] (setting [11]), 22%. For the same compound, the “%Inh” value in [7] worked out at 37%; in assay [8] it was 0%; in [9], 0%; in assay [10], 0%.

In the case of `Cc1ccc(Oc2ccc(Nc3ncnc4cc[nH]c34)cc2C)cn1`, the “%Inh” value was found to be 0% in assay [1]; 28% in [2]; 0% in assay [3]; 44% in [4]; 0% in assay [5]; 0% in [6] (setting [11]). In addition, the “%Inh” value in assay [7] was 8%; in [8], 16%; in assay [9] it was 20%; in [10] it was 11%.

Take `Cc1nn2c(=O)cc(N3CCOCC3)nc2n1Cc1cccc(Cl)c1Cl` [GSK2342769]: the “%Inh” value in assay [1] was 0%; in assay [2], 83%; in assay [3], 2%; in [4] it was 0%; in [5] it was 10%; in assay [6] (setting [11]), 13%. Besides, the “%Inh” value worked out at 8% in assay [7], 0% in assay [8], 0% in assay [9] and 0% in [10].

On to `Nc1ncnc2c1ncn2-c1cccc2ccccc12` [SKF-97184], for which the “%Inh” value in [1] is 0%; in assay [2] it was 0%; in assay [3], 14%; in [4], 4%; in assay [5] it was 8%; in [6] (setting [11]), 23%. Moreover, the “%Inh” value in [7] was 60%; in assay [8], 7%; in assay [9], 34%; in assay [10], 0%.
